Experimental data from PubChem BioAssay AID588477 (NMMLSC, 2011).
Active and inactive are the calls of the source.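 How the source made its calls: active means valid curve fit with half-effect dose at most 10 µM and total binding change across doses of 30 points or more; inactive means the rest.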

system: Ras wt; test: small GTPase nucleotide-binding inhibition, multiplex panel – biochemical, round 1 SAR, Mg buffer, multiplex flow cytometry, selectivity assay for Cdc42 probe extension project, SAR follow-up (AID 588477); details: GST-GTPase beads, Bodipy-GTP binding; series mostly up to 100 µM

outcome, inactive:
NS(=O)(=O)c1ccc(N2N=C(c3ccccc3)CC2c2ccccc2)cc1 (stereo not drawn)
COc1ccc(C2CC(c3ccccc3)=NN2c2ccc(S(N)(=O)=O)cc2)cc1 (stereo not drawn)
O=C(C#Cc1ccccc1)c1cccc([N+](=O)[O-])c1
